Assay results as given in PubChem BioAssay (NCATS).
“And” between values parts separate entries of the source, which are not always exact repeats. Equal values may be shown once. Inconclusive results are not listed. Values without a mark were called inactive. The source made the active and inactive calls. Calls follow the shape of the dose curve; as a rule, active = well fitted curve in the direction sought with a large enough effect; inconclusive = small, poorly fitted or top-dose-only effect, or another doubt; inactive = no such curve, though single readings can be large or run the other way. Where a SMILES comes first, the peptide text is derived from it. Bridges are numbered along the chain shown (N, C = ends). [ ]: non-standard residue; d: D form. The star is where a group is joined. X1 = CC[C@@H](C)[C@@H](N)C1=N[C@H](C(=O)*)CS1; d(aIle) = CC[C@H](C)[C@@H](N)C(=O)O; dOrn = NCCC[C@@H](N)C(=O)O

Assay: qHTS Assay for Identifying Gametocytocidal Compounds (AID 743244);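 as to max response: actives lower the fluorescent signal which means gametocytes are killed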
Conditions: P. falciparum 3D7 stage III-V gametocytes, alamarBlue, 72 h; max response: hits give low values
Description: Malaria cases and deaths have dropped 50% in 29 countries since 2000 due to the combined effects of long-lasting insecticidal bednets, indoor residual spraying, and artemisinin-based combination therapies (ACTs). This success has raised hopes for malaria eradication and consequently stimulated interest in developing new reagents that block gametocyte transmission such as novel and safe gametocytocidal drugs. However, previous drug development efforts have focused primarily on the asexual parasites that cause symptoms, but not malaria transmission. Consequently, patients can remain infectious for weeks after the clearance of asexual parasites and clinical symptoms. To be transmitted from person to person via a mosquito, the parasites must switch from asexual to sexual development and produce male and female gametocytes. Malaria gametocytes consist of five stages (I, II, III, IV and V). The late stage gametocytes (III, IV and V) are difficult to be cultured in vitro and the long lifespan of mature gametocytes allows them being transmitted from host to mosquitoes unless they are completely eliminated by gametocytocidal agents. To identify gametocytocidal compounds which are capable of killing late stage P. falciparum gametocytes, a high throughput gametocyte viability assay was employed. This assay uses oxidoreduction indicator, alamarBlue, as a general measure of metabolic activity of gametocytes. Within live cells, the nonfluorescent resazurin is reduced to resorufin, a bright red fluorescence dye. Fluorescence decreases upon treatment of gametocytocidal compounds. P. falciparum gametocyte (3D7 strain) was used in this study.
The 1536-well gametocycidal viability assay was based on the previous method of Tanaka et al. Stage III-V gametocytes were tested against three compound libraries, including 4265 compounds from NCGC pharmaceutical collection, 400 from Malaria Box library, and 550 from an internal collection of kinase inhibitors. Briefly, 2.5 ul/well incomplete medium was dispensed into each well of 1,536-well plates using the Multidrop Combi followed by 23 nl compound transferring using the NX-TR Pintool (WAKO Scientific Solutions, San Diego, CA). Then, 2.5 ul/well of gametocytes was dispensed with a seeding density of 20,000 cells/well using the Multidrop Combi. The assay plates were incubated for 72 h at 37C with 5% CO2. After addition of 5 ul/well of 2X AlamarBlue dye (Life Technologies, cat. no. DAL1100), the plates were incubated for 24 h at 37C with 5% CO2 and then were read in a fluorescence detection mode (Ex = 525 nm, Em = 598 nm) on a ViewLux plate reader (PerkinElmer).
% is scaled to controls: 0 for no effect and ±100 for the full control effect; potency is read from the fitted curve at half-maximal effect.

Row | Compound | max response | Potency
1 | CC(C)Cc1ccc([C@@H](C)C(=O)NS(C)(=O)=O)cc1 | 17.9% | –
2 | CO/N=C(\C(=O)N[C@@H]1C(=O)N2C(C(=O)O)=C(CSC(=O)c3ccco3)CS[C@H]12)c1csc(N)n1 | -2.3% | –
3 | CCOc1ccc(S(=O)(=O)O)c2cccnc12 | 1.62% | –
4 | [O]=[Bi][O][Bi]=[O] | 11.3% | –
5 | C=CCCCCCCCCC(=O)OC | 16.7% | –
6 | CC[C@@H](C)[C@@H](N)C1=N[C@H](C(=O)N[C@@H](CC(C)C)C(=O)N[C@@H](CCC(=O)O)C(=O)N[C@@H](C(=O)N[C@@H]2CCCCNC(=O)[C@@H](CC(N)=O)NC(=O)[C@@H](CC(=O)O)NC(=O)[C@@H](Cc3cnc[nH]3)NC(=O)[C@@H](Cc3ccccc3)NC(=O)[C@@H]([C@H](C)CC)NC(=O)[C@@H](CCCN)NC2=O)[C@@H](C)CC)CS1 (X1-LE[d(aIle)][dK][dOrn][dI][dF][dH][dD][dN]; lactam 4-C) | 17.8% and -1.65% | –
7 | OCC(O)CO | 9.54% | –
8 | O=C(O)CN(CC(=O)O)CC1=CC2C(=CC1=O)Oc1cc(O)c(CN(CC(=O)O)CC(=O)O)cc1C21OC(=O)c2ccccc21 (stereo not given) | 5.31% | –
9 | C[Si](C)(C)O[Si](C)(C)C | 4.27% | –
10 | C=Cc1ccc(S(=O)(=O)O)cc1 | -6.42% | –
11 | COC1=C(OC)C(=O)C(C/C=C(\C)CC/C=C(\C)CC/C=C(\C)CC/C=C(\C)CC/C=C(\C)CC/C=C(\C)CC/C=C(\C)CC/C=C(\C)CC/C=C(\C)CCC=C(C)C)=C(C)C1=O | 1.6% and -2.73% | –
12 | Cc1cccc(C)c1NC(=O)C1CCCCN1C (stereo not given) | -1.88% | –
13 | O=C(O)[C@@H]1C[C@H](CP(=O)(O)O)CCN1 | 11.7% | –
14 | CN[C@@H]1[C@@H](O[C@H]2O[C@H](CO)[C@@H](N)[C@H](O)[C@H]2O)O[C@H]2C[C@@H](N)[C@@H](O[C@H]3[C@H](O)[C@@H](O)[C@H](N)C[C@@H]3N)O[C@@H]2[C@@H]1O | 4.88% | –
15 | COc1ccc2c(=O)c(C)c(-c3ccccc3)oc2c1CN(C)C | 1.87% | –
16 | COc1ccc(C(=O)/C(Br)=C\C(=O)O)cc1 | 20.3% | –
17 | CC1(C)[C@H]2CC[C@]1(C)[C@H](O)C2 | 0.139% | –
18 | CCCCC/C=C\CCC(=O)N[C@H]1[C@H](Oc2c3cc4cc2Oc2ccc(cc2Cl)[C@@H](O[C@@H]2O[C@H](CO)[C@@H](O)[C@H](O)[C@H]2NC(C)=O)[C@@H]2NC(=O)[C@H](NC(=O)[C@@H]4NC(=O)[C@H]4NC(=O)[C@@H](Cc5ccc(c(Cl)c5)O3)NC(=O)[C@H](N)c3ccc(O)c(c3)Oc3cc(O)cc4c3)c3ccc(O)c(c3)-c3c(O[C@H]4O[C@H](CO)[C@@H](O)[C@H](O)[C@@H]4O)cc(O)cc3[C@@H](C(=O)O)NC2=O)O[C@H](CO)[C@@H](O)[C@@H]1O | -6.11% | –
19 | CO/N=C(\C(=O)N[C@@H]1C(=O)N2C(C(=O)O)=C(C[N+]3(C)CCCC3)CS[C@H]12)c1csc(N)n1 | 15.9% | –
20 | CC/C=C\C/C=C\C/C=C\C/C=C\C/C=C\C/C=C\CCC(=O)O | -1.97% | –

Row | Compound | max response | Potency
21 | O=P(O)(O)OP(=O)(O)OP(=O)(O)O | 1.26% | –
22 | O=C1c2c(O)cccc2[C@H]([C@@H]2O[C@H](CO)[C@@H](O)[C@H](O)[C@H]2O)c2cc(CO)cc(O)c21 | -5.95% and -4.23% | –
23 | C/C=C/C=C/C(=O)O | -7.74% | –
24 | O=C1c2ccccc2C(=O)C1c1ccc(F)cc1 | 5.59% | –
25 | FC(F)(F)C(F)(F)C(F)(F)C(F)(F)C(F)(F)F | -2.45% | –
26 | CC(=O)[O][Al][O]C(C)=O | -11.1% | –
27 | N[C@H](CC(=O)O)C(=O)O | 2.16% | –
28 | CC(CC=O)CCCC(C)(C)O (stereo not given) | 6.46% | –
29 | Cc1ncc(C[n+]2csc(CCOP(=O)(O)OP(=O)(O)O)c2C)c(N)n1 | 0.908% | –
30 | CC(C)(C)CC(C)(C)c1cc(Cc2cc(C(C)(C)CC(C)(C)C)cc(-n3nc4ccccc4n3)c2O)c(O)c(-n2nc3ccccc3n2)c1 | -7% | –
31 | FCOC(C(F)(F)F)C(F)(F)F | -7.47% | –
32 | NC(=O)OC[C@@H]1[C@H](NC(=O)/C(=N\OCC(=O)O)c2csc(N)n2)C(=O)N1S(=O)(=O)O | -1.55% | –
33 | CCN(CC)C(=S)S | – | 6.31 µM (active)
34 | CN[C@@H]1[C@H](O[C@H]2[C@H](O[C@H]3[C@H](O)[C@@H](O)[C@H](N=C(N)N)[C@@H](O)[C@@H]3N=C(N)N)O[C@@H](C)[C@]2(O)C=O)O[C@@H](CO)[C@H](O)[C@H]1O | 14.8% | –
35 | N=C(N)n1cccn1 | 13.6% | –
36 | CC(C)[C@@H](N)C(=O)O | 7.16% | –
37 | CO[C@H]1C[C@H](O[C@H]2[C@H](C)[C@@H](O[C@@H]3O[C@H](C)C[C@H](N(C)C)[C@H]3O)[C@@H](C)C[C@]3(CO3)C(=O)[C@H](C)[C@@H](O)[C@@H](C)[C@@H](C)OC(=O)[C@@H]2C)O[C@@H](C)[C@@H]1O | -2.69% | –
38 | CC(=O)Nc1c(I)c(C(=O)N[C@H]2C(O)O[C@H](CO)[C@@H](O)[C@@H]2O)c(I)c(N(C)C(C)=O)c1I (stereo not given in full) | 5.57% | –
39 | CCCCC[C@H](O)/C=C/[C@H]1[C@H](O)CC(=O)[C@@H]1CCCCCCC(=O)O | -10.5% | –
40 | C=CC(=O)O | -1.82% | –
